Assay outcomes as filed in PubChem.
The list is not random: actives were taken first. Their share in the collection is about 12%.
G9a block: blocks human histone lysine methyltransferase G9a; 350,000 tested, 8.8% active; AID 504332; G9a H3K9 monomethylation, AlphaScreen, 2 h; Potency, µM (titrated, usually from 102 µM), usual class: inhibitors; further: nearly all actives have a fitted effect of over 75% in size
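Signal arises when biotinylated H3K9 peptide, once monomethylated, bridges streptavidin donor and antibody-captured acceptor beads. Enzyme at 20 nM was preincubated 15 min with test compounds; peptide 500 nM and SAM 20 uM then reacted for 2 h.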
BAZ2B block: blocks human BAZ2B. Potency, µM (top dose mostly 114 µM), usual class: inhibitors. Q9UIF8. AlphaScreen BAZ2B-H3K14Ac peptide displacement. 360,000 tested, 4.4% active; further: nearly all actives have a fitted effect of over 60% in size
Target sequence (Q9UIF8 whole entry, looked up): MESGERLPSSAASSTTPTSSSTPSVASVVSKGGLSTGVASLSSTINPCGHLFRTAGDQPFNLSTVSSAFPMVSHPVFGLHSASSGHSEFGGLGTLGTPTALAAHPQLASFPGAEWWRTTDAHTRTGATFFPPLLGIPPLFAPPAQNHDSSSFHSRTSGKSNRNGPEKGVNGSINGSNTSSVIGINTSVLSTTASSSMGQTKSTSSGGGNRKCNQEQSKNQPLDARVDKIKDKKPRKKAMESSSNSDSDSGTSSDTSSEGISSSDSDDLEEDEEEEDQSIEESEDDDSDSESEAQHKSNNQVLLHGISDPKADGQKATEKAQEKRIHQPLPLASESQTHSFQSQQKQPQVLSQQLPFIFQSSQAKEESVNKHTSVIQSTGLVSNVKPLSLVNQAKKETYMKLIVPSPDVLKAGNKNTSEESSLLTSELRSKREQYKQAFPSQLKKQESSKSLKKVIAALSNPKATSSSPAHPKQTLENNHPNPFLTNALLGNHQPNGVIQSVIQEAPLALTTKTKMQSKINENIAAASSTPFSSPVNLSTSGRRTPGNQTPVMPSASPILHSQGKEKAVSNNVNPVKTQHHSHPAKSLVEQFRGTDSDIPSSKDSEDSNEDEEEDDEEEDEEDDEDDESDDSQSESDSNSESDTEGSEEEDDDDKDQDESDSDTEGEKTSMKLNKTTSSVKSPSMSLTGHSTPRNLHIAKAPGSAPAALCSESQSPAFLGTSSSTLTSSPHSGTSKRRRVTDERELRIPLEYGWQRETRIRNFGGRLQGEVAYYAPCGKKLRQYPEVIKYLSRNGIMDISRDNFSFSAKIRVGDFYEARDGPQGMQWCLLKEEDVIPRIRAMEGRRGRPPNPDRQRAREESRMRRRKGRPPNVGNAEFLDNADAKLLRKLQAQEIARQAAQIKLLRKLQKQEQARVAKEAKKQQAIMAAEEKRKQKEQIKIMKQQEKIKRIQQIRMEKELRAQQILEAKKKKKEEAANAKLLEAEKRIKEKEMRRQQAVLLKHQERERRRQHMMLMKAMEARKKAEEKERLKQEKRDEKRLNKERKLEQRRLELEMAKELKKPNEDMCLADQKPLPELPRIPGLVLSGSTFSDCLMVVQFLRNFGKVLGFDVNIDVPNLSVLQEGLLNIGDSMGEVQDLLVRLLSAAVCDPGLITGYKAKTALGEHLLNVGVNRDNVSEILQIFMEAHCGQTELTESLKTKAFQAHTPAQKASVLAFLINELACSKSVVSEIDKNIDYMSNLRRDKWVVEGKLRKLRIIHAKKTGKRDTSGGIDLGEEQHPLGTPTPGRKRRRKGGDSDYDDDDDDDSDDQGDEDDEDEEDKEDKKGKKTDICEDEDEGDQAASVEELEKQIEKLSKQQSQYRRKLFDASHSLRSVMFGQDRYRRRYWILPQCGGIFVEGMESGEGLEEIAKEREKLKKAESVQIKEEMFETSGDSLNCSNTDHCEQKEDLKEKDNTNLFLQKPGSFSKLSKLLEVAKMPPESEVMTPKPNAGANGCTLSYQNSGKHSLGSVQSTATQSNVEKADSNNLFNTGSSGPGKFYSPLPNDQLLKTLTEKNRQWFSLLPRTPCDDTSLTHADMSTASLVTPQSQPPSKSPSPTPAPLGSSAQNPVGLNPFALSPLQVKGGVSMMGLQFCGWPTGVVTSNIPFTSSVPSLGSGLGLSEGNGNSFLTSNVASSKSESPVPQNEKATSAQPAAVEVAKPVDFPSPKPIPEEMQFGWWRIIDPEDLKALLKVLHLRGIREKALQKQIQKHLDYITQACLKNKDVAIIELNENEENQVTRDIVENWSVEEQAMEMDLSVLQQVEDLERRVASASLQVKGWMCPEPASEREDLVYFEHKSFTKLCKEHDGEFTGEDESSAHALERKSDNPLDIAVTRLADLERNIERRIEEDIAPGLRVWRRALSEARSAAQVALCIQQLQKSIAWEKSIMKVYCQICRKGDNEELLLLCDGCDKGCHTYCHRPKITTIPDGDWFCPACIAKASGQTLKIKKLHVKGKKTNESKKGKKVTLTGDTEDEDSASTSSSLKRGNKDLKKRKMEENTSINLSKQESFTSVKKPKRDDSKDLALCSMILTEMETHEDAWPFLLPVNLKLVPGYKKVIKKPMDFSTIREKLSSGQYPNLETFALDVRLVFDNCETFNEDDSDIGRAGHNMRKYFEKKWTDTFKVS
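Complex of BAZ2B and biotin-H3K14Ac (50 nM apiece) forms over 30 min at RT, then faces library compounds up to 110 uM for another 30 min; AlphaScreen beads added, 20 min dark incubation, luminescence read.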
Sfp inh: Sfp phosphopantetheinyl transferase inhibition; 310,000 tested, 3.5% active; Potency, µM, actives largely listed as inhibitors; Biochemical Sfp PPTase activity, qHTS; Q9F4F7; AID 1490;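 further: the enzyme is Sfp with the accession as filed and its product quenches rhodamine fluorescence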
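Sfp 15 nM + cpd, 15 min RT; start w/ rhodamine-CoA 5 uM, BHQ-2-YbbR 12.5 uM (final); 50 mM Hepes pH 7.6, 10 mM MgCl2, 0.01% NP-40, 0.01% BSA; read 525/598 nm at 0 and 30 min.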
HP1b binding inh: HP1-beta chromodomain-methylated histone interaction inhibition | AlphaScreen HP1-beta / biotin-H3K9me3 peptide binding | Potency, µM (titrated, usually from 114 µM), most hits filed as inhibitors | 390,000 tested, 0.56% active | AID 540317; further: nearly all actives have a fitted effect of over 70% in size
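AlphaScreen: HP1-beta (50 nM) preformed 30 min with biotin-H3(1-18)K9me3 peptide (50 nM) in PBS pH 7.4, 0.01% Tween-20. Compound added for 30 min at RT, then streptavidin donor/nickel chelate acceptor beads (10 ug/mL) for 30 min.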
JMJD2A Tudor: JMJD2A Tudor domain (human) inhibition. Potency, µM (titrated, usually from 114 µM), hits mostly inhibitors. AlphaScreen JMJD2A-Tudor / H3K4me3 peptide binding. 390,000 tested, 4.4% active. O75164; further: nearly all actives have a fitted effect of over 50% in size
PLK1 PBD block: PLK1 (human) polo-box domain binding inhibition. P53350. Plk1 PBD binding of FITC phosphopeptide, fluorescence polarization. Potency, µM, usual class: inhibitors. 360,000 tested, 2.8% active; further: series mostly up to about 57 µM; nearly all actives have a fitted effect of over 65% in size
Hits are given with their value; - = inactive; ? = inconclusive; . = no result given; [ ] = remark or other dose. The call rests on the fitted dose curve; in most records, active means well fitted curve in the direction sought with a large enough effect; inconclusive means small, poorly fitted or top-dose-only effect, or another doubt; inactive means no such curve, though single readings can be large; an effect the other way counts as inactive or inconclusive.

SMILES	G9a block	BAZ2B block	Sfp inh	HP1b binding inh	JMJD2A Tudor	PLK1 PBD block
N#Cc1nc(COc2ccc(Br)cc2)oc1N1CCCC1	?	25µM	-	?	?	-
CCOc1ccccc1N1CCN(C(=O)c2cc3cc(OC)ccc3[nH]2)CC1	35µM	?	-	-	?	-
COc1ccc(NC(=S)NNC(=S)Nc2cccc(C(F)(F)F)c2)cc1	22µM	?	20µM	?	?	?
C#C[C@@]1(O)CC[C@@H]2[C@@H]3CCC4=CC(=O)CC[C@@H]4[C@H]3CC[C@]21C	-[21.5 µM]	.	-	.	.	.
c1coc(-c2nc3nc4ccccc4nc3n2CC2CCCO2)c1 (stereo not given)	50.1µM	-	79.4µM	-	-	-
CC(C)(C)OC(=O)N1CCN(C(=O)c2[nH]cnc2C(=O)NCC(=O)OCc2ccccc2)CC1	71µM	-	-	-	-	-
Cc1ccc(-n2c(SCC(=O)OC(C)C)nnc2-c2ccccn2)cc1	-	50µM	-	-	50µM	-
Clc1cccc(CSc2ccc(-c3cccs3)nn2)c1	-	-	.	-	-	.
C=CCn1c(CCCOc2ccc(Cl)cc2Cl)nnc1SCC(=O)Nc1nccs1	40µM	-	-	-	-	-
Cc1ccc(C(O)CCc2ccc(N)cc2)cc1 (stereo not given)	-	-	-	-	-	-
O=[N+]([O-])c1ccc(Cl)c(/C=N/N2CCN(Cc3ccccc3Cl)CC2)c1	44.7µM	25.1µM	-	?	?	-
CCOc1cc(C2C(C(=O)c3ccc(C)o3)=C(O)C(=O)N2CCc2ccccc2)ccc1O (stereo not given)	44.7µM	?	-	-	?	-
Cc1ccc(C(=O)N/C(=C\c2ccc(-c3ccccc3[N+](=O)[O-])o2)C(=O)NCCN(C)C)cc1	.	-	40µM	?	56µM	-
CN1CCN(c2oc(COc3ccc(-c4ccccc4)cc3)nc2C#N)CC1	12.6µM	11.2µM	31.6µM	14.1µM	28.2µM	-
O=C(O)CCC(=O)NNc1nc2ccccc2nc1-c1ccccc1	.	-	56µM	-	-	-
COC(=O)c1ccc(CSc2ccc3nnc(-c4ccc(OC)cc4)n3n2)o1	-	-	-	.	.	.
COC(=O)C(CO)Nc1ncnc2onc(-c3ccc(F)cc3)c12 (stereo not given)	-	-	-	-	-	-
COc1ccc(N2CCN(c3nc4ccc(C)cn4c(=O)c3C=O)CC2)cc1	45µM	?	-	-	?	-
CCOC(=O)C(N)CSC1CC(=O)N(c2ccc(OCC)cc2)C1=O (stereo not given)	?	-	-	-	-	-
CCOC(=O)N1CCN(C(=O)CSc2nnc(Cc3cccn3C)n2CCc2ccccc2)CC1	?	-	-	-	-	-
COc1cc(C2c3c(-c4cc(C)ccc4O)n[nH]c3C(=O)N2CCCO)ccc1OCCC(C)C (stereo not given)	-	-	.	-	-	.
O=C(O)C1CCCN1S(=O)(=O)c1cccc2nsnc12 (stereo not given)	-	-	-	-	-	-
C=C1C(=O)c2sccc2C(c2ccc(OC)c(OC)c2)C1COC(C)=O (stereo not given)	.	.	.	-	-	27µM
Cc1ccccc1-n1c(SCC(=O)N2CCOCC2)nc(O)c(Cc2ccccc2)c1=O	.	-	-	-	-	-
C=CC1=C(C(=O)O)N2C(=O)C(NC(=O)Cc3ccccc3)C2SC1 (stereo not given)	?	?	?	79.4µM	39.8µM	26.7µM
SMILES	G9a block	BAZ2B block	Sfp inh	HP1b binding inh	JMJD2A Tudor	PLK1 PBD block
S=C(Nc1ccc2nsnc2c1)N1CCCC1	.	-	14µM	-	-	-
Cc1ccc(-n2c(Cl)c(Cl)nc(Cl)c2=O)cc1	?	?	?	-	-	2.7µM
COc1cccc(-c2csc(N3CCN(C(=S)Nc4ccccc4)CC3)n2)c1	-[0.501 µM]	-	-	-	-	-
O=C(Nc1cccc(Br)c1)c1cc(S(=O)(=O)N2CCCCC2)c[nH]1	-	-	.	-	-	.
CC(C)(C)c1ccc(-n2ncc3c2CCCC3NC(=O)CCCn2cncn2)cc1 (stereo not given)	-[12.7 µM]	-	-	-	-	-
O=C(Cc1ccc(S(=O)(=O)N2CCOCC2)s1)Nc1ccc(S(=O)(=O)N2CCCCC2)cc1	44.7µM	-	.	-	-	-
COc1ccc(/C=N/N=C2/NC(=O)C(CC(=O)NC(C)C)S2)cc1 (stereo not given)	-	-	-	-	-	-
COc1cc(C)c(NC(=O)C2CCN(S(=O)(=O)c3cccs3)CC2)cc1OC	?	-	.	-	-	-
